A selection: hits, their analogues and other compounds. The true share with any hit is near 2.8%.
POLB inh: DNA polymerase beta (human) inhibition; AID 485314; 340,000 compounds, 1.3% hits; P06746; Potency, µM (top dose mostly 114 µM), most hits filed as inhibitors; Pol beta primer extension/strand displacement, fluorescence kinetic
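10 nM enzyme + cpd, 15 min RT; start with substrate 50 nM final; read 0 min and after 10 min RT. Corrected, normalized data; 4-parameter Hill curve fit.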
Pol iota inh: blocks human DNA polymerase iota activity; Potency, µM (highest dose often 115 µM), usual class: inhibitors; AID 588590; Q9UNA4; 390,000 compounds, 1% hits; Pol iota fluorescent replication assay, 10 min
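Fluorescent replication assay read twice, at 0 min and 10 min after adding 50 nM (final) substrate. Enzyme (10 nM) and compounds were first incubated 15 min at room temperature; enzyme-free buffer wells were negative controls.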
POLK inh: inhibitors of human DNA polymerase kappa | Q9UBT6 | purified Pol kappa, fluorescent DNA synthesis assay, 10 min | Potency, µM (series often up to 107 µM), usual class: inhibitors | 400,000 compounds, 0.53% hits
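10 nM Pol kappa was preincubated with compounds for 15 min at room temperature. Reaction started with 50 nM (final) substrate. Fluorescence read kinetically at 0 and 10 min.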
POLH inh: inhibitors of human DNA polymerase eta. recombinant Pol eta, fluorescent DNA replication assay. Potency, µM (titrated, usually from 114 µM), actives largely listed as inhibitors. 390,000 compounds, 1.2% hits. AID 588591
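Pol eta at 10 nM preincubated with compounds 15 min at room temperature; reaction started with fluorescent substrate (50 nM final) and read kinetically at 0 and 10 min.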
WRN helicase inh: WRN helicase (human) inhibition; AID 651768; WRN helicase unwinding, fluorescent forked duplex, kinetic; Potency, µM (titrated, usually from 114 µM), actives largely listed as inhibitors; 360,000 compounds, 0.46% hits; Q14191; also: nearly all actives have a fitted effect of over 55% in size
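Kinetic fluorescence helicase assay: unwinding of a quenched forked DNA duplex (100 nM final) with 2 mM ATP final raises red fluorescence (525/598 nm). Compounds sat 15 min at room temperature with 20 nM WRN beforehand.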
PI5P4Ka inh: PI5P4K alpha (human) kinase inhibition | 330,000 compounds, 1.2% hits | max response, % | P48426 | AID 652105 | PI5P4Kalpha enzyme, ADP-Glo luminescence, 60 min; active compounds read low; active = max response of -50% or lower; inconclusive = between -30% and -50%; inactive = -30% or higher; also: value at the top dose of about 77 µM
Target sequence (P48426 whole entry, looked up): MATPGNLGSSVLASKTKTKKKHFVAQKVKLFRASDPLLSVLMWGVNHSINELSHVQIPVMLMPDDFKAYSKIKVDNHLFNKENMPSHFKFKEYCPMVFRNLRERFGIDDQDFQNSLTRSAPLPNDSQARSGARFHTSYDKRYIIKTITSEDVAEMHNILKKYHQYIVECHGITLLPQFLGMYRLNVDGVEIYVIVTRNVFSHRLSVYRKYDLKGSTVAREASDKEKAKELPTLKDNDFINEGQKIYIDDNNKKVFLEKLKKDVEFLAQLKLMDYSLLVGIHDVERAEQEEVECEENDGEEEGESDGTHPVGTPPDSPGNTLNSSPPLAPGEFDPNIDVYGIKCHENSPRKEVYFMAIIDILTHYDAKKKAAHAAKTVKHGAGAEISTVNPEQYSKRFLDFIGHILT
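qHTS, 1536-well: enzyme/substrate mix, compound by pin tool, 5 microM ATP final; RT 60 min; ADP-Glo reagents 1 (45 min) then 2 (30 min); luminescence.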
ADP-Glo counter: interferes with ADP-Glo detection without enzyme present; shares compounds with PI5P4Ka inh; ADP-Glo detection counter-screen, luciferase luminescence, no enzyme; Potency, µM (doses to about 76.9 µM), most hits filed as inhibitors; 1,100 tested, under 10 active
Of the large screens only hits and unclear results are named; the others gave an inactive call (follow-up assays come after a bar, where shown). Unless noted, calls follow the shape of the dose curve; as a rule, active = well fitted curve in the direction sought with a large enough effect; inconclusive = small, poorly fitted or top-dose-only effect, or another doubt; inactive = no such curve, though single readings can be large; an effect the other way counts as inactive or inconclusive.

CC(=O)Oc1ccc(C(=O)Nc2cccc(C(=O)Nc3ccccc3C(=O)O)c2)cc1	PI5P4Ka inh -51 | ADP-Glo counter inactive
CCC(=O)N1CCc2cc(Br)cc(S(=O)(=O)N3CCN(c4ccccc4OC)CC3)c21	none (no result: WRN helicase inh, PI5P4Ka inh)
Cc1ccc(NC(=O)C2CC(=O)N(c3ccccc3Cl)C2)cc1S(=O)(=O)N1CCOCC1 (stereo unspecified)	none (no result: POLB inh)
COc1ccc(Cl)cc1C(Nc1cccnc1)c1ccc2cccnc2c1O (stereo unspecified)	PI5P4Ka inh -71.8 | ADP-Glo counter inactive
CC(=O)Nc1cccc(-c2ccnc3c2CC(C(=O)NCc2ccco2)O3)c1 (stereo unspecified)	PI5P4Ka inh -50 (no result: POLB inh, Pol iota inh, POLK inh, POLH inh) | ADP-Glo counter inactive
O=C(O)CCc1ccc(-c2ccccc2)n1CC(=O)Nc1ccccc1C(F)(F)F	none (no result: WRN helicase inh, PI5P4Ka inh)
O=C(O)c1ccc(N/N=C/c2ccc(-c3ccc(Cl)cc3Cl)o2)cc1	POLB inh inconclusive, POLH inh inconclusive
COc1ccc(-c2nnn(CC(=O)N(CC(=O)NC3CCCC3)c3ccccc3)n2)cc1OC	PI5P4Ka inh -51 | ADP-Glo counter inactive
COc1ccc(-c2noc(CNC(=O)CCN3C(=O)[C@H]4CC=CC[C@H]4C3=O)n2)cc1	none
O=C(C1=NN[C@@H]2C(=O)N(Cc3ccccc3)C(=O)[C@H]12)c1ccc([N+](=O)[O-])cc1	none
COc1cccc(C(CCc2cc(OC)c(OC)c(OC)c2)NC(C)=O)c1 (stereo unspecified)	none (no result: POLB inh)
Cc1ccc(N2CSC3=C(C#N)C(c4cccs4)CC(=O)N3C2)cc1 (stereo unspecified)	POLB inh inconclusive, Pol iota inh inconclusive, POLK inh inconclusive, PI5P4Ka inh -60 | ADP-Glo counter inactive
OC(c1ccc(Cl)c(F)c1)c1ncc(-c2ccc(Oc3ccccc3)cc2)[nH]1 (stereo unspecified)	PI5P4Ka inh -57 (no result: POLB inh, Pol iota inh, POLK inh, POLH inh) | ADP-Glo counter inactive
Cn1c(=O)c2c(-c3ccccc3)n(-c3cccc(O)c3)cc2n(C)c1=O	PI5P4Ka inh -50 (no result: POLB inh, Pol iota inh, POLK inh, POLH inh) | ADP-Glo counter inactive
O=C(CSc1ccccc1)Nc1nnc(COc2ccc(Cl)cc2)s1	POLB inh 20µM, POLH inh inconclusive, WRN helicase inh inconclusive, PI5P4Ka inh -53 | ADP-Glo counter inactive
Cc1cccnc1C(NC(=O)C1CCN(CCCOc2ccccc2)CC1)c1ccc(F)cc1 (stereo unspecified)	none (no result: POLB inh, Pol iota inh, POLK inh, POLH inh)
COc1ccc2cc3cc(C(=O)N4CCN(c5ccccn5)CC4)oc3nc2c1	none
CCN1CCN(C(=O)c2sc3nc(C)nc(N4CCC(C)CC4)c3c2C)CC1	none
COc1cc(/C=C/c2cccc[n+]2C)ccc1OCC(=O)Nc1ccccc1C	none
COc1ccccc1C(=O)CN1C(=O)NC2(CCc3ccccc32)C1=O (stereo unspecified)	none (no result: POLB inh)
COc1cc(NC2=Nc3cccc4cccc2c34)cc(OC)c1OC	PI5P4Ka inh -50 | ADP-Glo counter inactive
CCc1ccc(N2CSC3=C(C#N)C(c4cccs4)CC(=O)N3C2)cc1 (stereo unspecified)	POLB inh inconclusive, Pol iota inh 11µM, POLK inh 79µM, POLH inh inconclusive, PI5P4Ka inh -68 | ADP-Glo counter inactive
Cc1noc(C)c1-c1csc(N2CCC(C(N)=O)CC2)n1	Pol iota inh inconclusive (no result: POLB inh, WRN helicase inh, PI5P4Ka inh)
Cc1ccc(CNC(=O)c2ccccc2NC(=O)CN2CC(C)OC(C)C2)cc1 (stereo unspecified)	none
O=C(Nc1nc(-c2ccccn2)cs1)C1CC(=O)N(c2ccc3c(c2)OCCO3)C1 (stereo unspecified)	POLB inh 13µM, Pol iota inh 20µM, POLK inh inconclusive, POLH inh inconclusive, PI5P4Ka inh -50 | ADP-Glo counter inactive
CCC(=O)c1ccc(OCC(=O)N2CCN(S(=O)(=O)c3ccc(Cl)s3)CC2)cc1	Pol iota inh inconclusive, POLK inh inconclusive, POLH inh 45µM, PI5P4Ka inh -54 (no result: POLB inh) | ADP-Glo counter inactive
O=C(O)c1ccc(Cl)c(S(=O)(=O)Nc2ccc3[nH]c(=O)[nH]c3c2)c1	POLB inh 3.5µM, Pol iota inh inconclusive, POLK inh inconclusive, POLH inh inconclusive, PI5P4Ka inh -65 | ADP-Glo counter inactive
CCCNC(=O)C1(C)CCCN(C(=O)c2cc(C)nn2C(C)(C)C)C1 (stereo unspecified)	PI5P4Ka inh -71 (no result: POLB inh, Pol iota inh, POLK inh, POLH inh) | ADP-Glo counter inactive
Cc1ccn2c(=O)c(C(=O)O)cnc2c1	none
CCCOc1ccc(CSc2ncn[nH]2)cc1	Pol iota inh inconclusive, WRN helicase inh inconclusive, PI5P4Ka inh -70.7 | ADP-Glo counter inactive
CC(=O)/C(=C/c1ccccc1)C(=O)Nc1ccccc1C	Pol iota inh inconclusive
COc1cc(C2c3c([nH]c(=O)[nH]c3=O)Nc3ccc4ccccc4c32)ccc1O (stereo unspecified)	POLB inh inconclusive, Pol iota inh inconclusive, POLK inh inconclusive, POLH inh inconclusive, WRN helicase inh inconclusive
Cc1ccc(SCCc2cc[n+](CC(=O)c3ccccc3)cc2)cc1	none
CCn1ccnc1CN(C)Cc1nc(Cc2cccc(C(F)(F)F)c2)no1	none
CCN(CC(=O)Nc1ccc(NC(C)=O)cc1)Cc1c(O)ccc2cc(Br)ccc12	PI5P4Ka inh -71.0 | ADP-Glo counter inactive
Cc1ccc(NC(=O)c2cc(NC(=O)c3ccccc3C(=O)O)ccc2N2CCCCC2)cc1	PI5P4Ka inh -52 | ADP-Glo counter inactive
CC(C)(C)NC(=O)C(c1ccc(C#N)cc1)n1c(=O)c(-c2ccco2)nc2ccccc21 (stereo unspecified)	PI5P4Ka inh -57 (no result: POLB inh, Pol iota inh, POLK inh, POLH inh) | ADP-Glo counter inactive
COc1ccccc1C(=O)Nc1ccc(C(=O)Nc2ccccc2C(=O)O)cc1	PI5P4Ka inh -80 | ADP-Glo counter inactive
COc1cc([C@H]2OC[C@H]3[C@@H]2CO[C@H]3c2ccc(O)c(OC)c2)ccc1O	none (no result: POLB inh)
CCCNC(=O)N(C)C[C@@H]1Oc2ncc(-c3ccncc3)cc2C(=O)N([C@H](C)CO)C[C@@H]1C	PI5P4Ka inh -56 (no result: POLB inh, Pol iota inh, POLK inh) | ADP-Glo counter inactive
Nc1nc(N)c2cc(S(=O)(=O)c3cccc(C(F)(F)F)c3)ccc2n1	POLH inh inconclusive, PI5P4Ka inh -54 (no result: POLB inh, Pol iota inh, POLK inh) | ADP-Glo counter inactive
Cc1nc(N2CCC(C)CC2)c2c(C)c(C(=O)O)sc2n1	Pol iota inh inconclusive (no result: PI5P4Ka inh) | ADP-Glo counter inactive
O=C(CN(C(=O)C1CSC(=O)C1)c1cccc(F)c1)NCc1ccc2c(c1)OCO2 (stereo unspecified)	none
Cc1ccc2c(c1C)NC(=O)CC2c1ccc(Cl)cc1Cl (stereo unspecified)	none (no result: WRN helicase inh, PI5P4Ka inh)
CCn1c(CC(=O)Nc2ccc(F)cc2)nnc1SCC(=O)Nc1nnc(C)s1	none

High-throughput results (PubChem BioAssay)
